This is part of a sample that, as a whole, favours compounds with a hit. Of some 83,000 tested, about 20% had one in any assay.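 Treatment: one concentration, 48 hours, 96-well format. Scoring: percent growth, with anything below 10 considered active.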 The source made the active and inactive calls.
Tests used:
Test in all cases: NCI-60 one-dose screen, 48 h (100 = growth as untreated, 0 = no growth, -100 = all killed)
Conditions in all cases: 10 µM unless noted
NCI-H23 lung = tested on: NCI-H23 lung
NCI-H226 lung = tested on: NCI-H226 lung
NCI-H322M lung = tested on: NCI-H322M lung
HOP-62 NSCLC = tested on: HOP-62 NSCLC
NCI-H460 lung = tested on: NCI-H460 lung
NCI-H522 lung = tested on: NCI-H522 lung
A549/ATCC NSCLC = tested on: A549/ATCC NSCLC
786-0 renal = tested on: 786-0 renal
COLO 205 colon = tested on: COLO 205 colon
DU-145 prostate = tested on: DU-145 prostate
K-562 leukemia = tested on: K-562 leukemia
MALME-3M melanoma = tested on: MALME-3M melanoma
MDA-MB-231 breast = tested on: MDA-MB-231 breast
RXF 393 renal = tested on: RXF 393 renal
SF-268 CNS = tested on: SF-268 CNS
SF-295 CNS = tested on: SF-295 CNS
SF-539 CNS = tested on: SF-539 CNS
UACC-257 melanoma = tested on: UACC-257 melanoma
M14 melanoma = tested on: M14 melanoma

Measured: growth

O=C(Nc1ccccc1)c1cc2ccccc2s1
inactive: NCI-H23 lung 74.8% | NCI-H226 lung 88.4% | NCI-H322M lung 75.6% | HOP-62 NSCLC 94.5% | NCI-H460 lung 39.7% | NCI-H522 lung 82.4% | A549/ATCC NSCLC 69.4% | 786-0 renal 92.8% | COLO 205 colon 95.1% | DU-145 prostate 103% | K-562 leukemia 87.1% | MALME-3M melanoma 108% | MDA-MB-231 breast 78.2% | RXF 393 renal 110% | SF-268 CNS 95.6% | SF-295 CNS 96.8% | SF-539 CNS 110% | UACC-257 melanoma 95.1% | M14 melanoma 75.5%

COc1cc(NCCC2CCCCN2)c2ncccc2c1OC (configuration not stated)
inactive: NCI-H23 lung 49.1% | NCI-H226 lung 117% | NCI-H322M lung 116% | HOP-62 NSCLC 102% | NCI-H460 lung 80.3% | A549/ATCC NSCLC 82.1% | 786-0 renal 90.1% | COLO 205 colon 78.1% | DU-145 prostate 87.5% | K-562 leukemia 64.7% | MALME-3M melanoma 134% | MDA-MB-231 breast 74.2% | RXF 393 renal 111% | SF-268 CNS 92.9% | SF-295 CNS 110% | SF-539 CNS 92% | UACC-257 melanoma 66.3% | M14 melanoma 92.1%
active: NCI-H522 lung -7.89%

FC(F)(F)c1nn[nH]n1
inactive: NCI-H23 lung 96.6% | NCI-H226 lung 94.8% | NCI-H322M lung 111% | HOP-62 NSCLC 125% | NCI-H460 lung 117% | NCI-H522 lung 102% | A549/ATCC NSCLC 94.1% | 786-0 renal 107% | COLO 205 colon 122% | DU-145 prostate 99.5% | K-562 leukemia 113% | MALME-3M melanoma 100% | MDA-MB-231 breast 116% | RXF 393 renal 104% | SF-268 CNS 94.5% | SF-295 CNS 106% | SF-539 CNS 106% | UACC-257 melanoma 110% | M14 melanoma 112%

Cc1c(C(=O)Nc2ccccc2F)sc2c(=O)[nH]cnc12
inactive: NCI-H23 lung 94% | NCI-H226 lung 102% | NCI-H322M lung 94.1% | HOP-62 NSCLC 96.1% | NCI-H460 lung 51.6% | NCI-H522 lung 66.6% | A549/ATCC NSCLC 88.3% | 786-0 renal 98.4% | COLO 205 colon 97.8% | DU-145 prostate 112% | K-562 leukemia 47.4% | MALME-3M melanoma 88.3% | MDA-MB-231 breast 86.2% | RXF 393 renal 107% | SF-268 CNS 106% | SF-295 CNS 85.4% | SF-539 CNS 109% | UACC-257 melanoma 88.7% | M14 melanoma 75.1%

NS(=O)(=O)c1ccc(CCn2c(SCC(=O)N/N=C/c3cccnc3)nc3ccccc3c2=O)cc1
inactive: NCI-H23 lung 93.3% | NCI-H226 lung 83% | NCI-H322M lung 101% | HOP-62 NSCLC 83.3% | NCI-H460 lung 90.5% | NCI-H522 lung 68.5% | A549/ATCC NSCLC 97.3% | 786-0 renal 92.4% | COLO 205 colon 97.3% | DU-145 prostate 98.9% | K-562 leukemia 61% | MALME-3M melanoma 81.7% | MDA-MB-231 breast 98.5% | RXF 393 renal 93.4% | SF-268 CNS 89.7% | SF-295 CNS 85.7% | SF-539 CNS 104% | UACC-257 melanoma 107% | M14 melanoma 94.7%

COc1cnc2c(c1)C(=O)c1c-2n(CCCN2CCNCC2)c(=O)c2cc(Cl)ccc12
inactive: NCI-H226 lung 18.6% | NCI-H322M lung 54.3% | NCI-H522 lung 17.4% | COLO 205 colon 22.7% | SF-295 CNS 15.5% | UACC-257 melanoma 22.4%
active: NCI-H23 lung -63.2% | HOP-62 NSCLC -24.4% | NCI-H460 lung -81.2% | A549/ATCC NSCLC -30.9% | 786-0 renal -81.1% | DU-145 prostate -95.8% | K-562 leukemia -75.8% | MALME-3M melanoma -51.5% | MDA-MB-231 breast -73.1% | RXF 393 renal -1.72% | SF-268 CNS -75.6% | SF-539 CNS -93.8% | M14 melanoma -79.5%

C=C(COC(C)=O)[C@H]1CC/C(C)=C/CC/C(C)=C/CC[C@@]2(C)O[C@H]2C1
inactive: NCI-H23 lung 106% | NCI-H226 lung 108% | NCI-H322M lung 102% | HOP-62 NSCLC 107% | NCI-H460 lung 106% | NCI-H522 lung 95.3% | A549/ATCC NSCLC 105% | 786-0 renal 96% | COLO 205 colon 148% | DU-145 prostate 109% | K-562 leukemia 100% | MALME-3M melanoma 93.5% | MDA-MB-231 breast 107% | RXF 393 renal 112% | SF-268 CNS 97.2% | SF-295 CNS 110% | SF-539 CNS 114% | UACC-257 melanoma 100% | M14 melanoma 106%

C=CC(=O)N1CN(C(=O)C=C)CN(C(=O)C=C)C1
inactive: NCI-H23 lung 67.4% | NCI-H226 lung 87% | NCI-H322M lung 108% | HOP-62 NSCLC 88.3% | NCI-H460 lung 102% | A549/ATCC NSCLC 94.6% | 786-0 renal 95.7% | DU-145 prostate 77% | K-562 leukemia 23.5% | MDA-MB-231 breast 103% | RXF 393 renal 10.2% | SF-268 CNS 85.3% | SF-295 CNS 112% | SF-539 CNS 71.7% | UACC-257 melanoma 48% | M14 melanoma 87.1%
active: NCI-H522 lung -35.4% | COLO 205 colon -44.4% | MALME-3M melanoma -41.9%

Reference: PubChem BioAssay (NCI)
